Structures are written as SMILES. Screen size: about 420,000 compounds; about 50,000 (12%) were called active. Inconclusive results (about 26%) are left out. Calls come from the whole dose curve; as a rule, active = well fitted inhibition curve with a large enough effect; inconclusive = small, poorly fitted or top-dose-only effect; inactive = flat fitted curve, though single readings scatter. Many of the other results were omitted from the sample, so actives are more common in it than they were.

Results on 51 molecules are retold here after PubChem BioAssay AID686979 (National Center for Advancing Translational Sciences (NCATS), 2013).
% is set by controls: 0 for no effect and ±100 for the full control effect; potency is the fitted concentration of half-maximal effect.

The nature of this test: qHTS for Inhibitors of human tyrosyl-DNA phosphodiesterase 1 (TDP1): qHTS in cells in presence of CPT. Note: nearly all actives have a fitted effect of over 55% in size. To be noted: chicken DT40 Tdp1-/-;hTDP1 cells + 20 nM CPT, ATP luminescence, 48 h; series mostly up to 46.2 µM; activity change, negative = growth inhibition: at the top concentration. Summed up:
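Chicken DT40 Tdp1-/- cells complemented with human TDP1, 400 cells/well, exposed to compounds plus 20 nM camptothecin for at least 48 h at 37 C; viability read as ATP content by CellTiter-Glo luminescence.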
As for `O=C(CNC(=O)OCc1ccccc1)NC1CCCCNC1=O` (stereo unspecified), the “activity change, negative = growth inhibition” value was 1.86% (inactive).

Turning to `CNc1cc(-c2c(OC)cccc2OC)ncn1`, the “activity change, negative = growth inhibition” value was -8.09% (inactive). In the case of `CN(C)NC(=O)c1csnc1-c1c(Cl)cccc1Cl`, the “activity change, negative = growth inhibition” value is 6.02% (inactive).

Turning to `CC(C)NC(=O)Nc1ccc2c(c1)C(=O)N([C@H](C)CO)C[C@H](C)[C@@H](CN(C)Cc1ccc(C(F)(F)F)cc1)OCCCC[C@@H](C)O2`, the Potency was 13 µM (active). For `O=C1CC(c2c(F)cccc2Cl)C(n2cncn2)C(O)=C1C1NCCc2ccccc21` (stereo unspecified), the “activity change, negative = growth inhibition” value is 1.98% (inactive).

Turning to `COCCNc1ccc(-c2n[nH]c(=O)c3ccccc23)cc1[N+](=O)[O-]`, the Potency was 14.6 µM (active). On to `O=C(COC(=O)c1ccccn1)NNC(=O)c1ccc([N+](=O)[O-])cc1`, for which the “activity change, negative = growth inhibition” value is 6.48% (inactive).

Regarding `NC(N)=Nc1nc(-c2ccccc2)c2cc(Cl)ccc2n1`, the Potency was 16.4 µM (active). As to `COc1cc(NC(=O)c2noc3c2CSc2ccccc2-3)cc(OC)c1OC`, the Potency was 9.2 µM (active).

For `CN(C)S(=O)(=O)c1cccc(NC(=O)COC(=O)/C=C/c2cccs2)c1`, the “activity change, negative = growth inhibition” value is 8.48% (inactive).

In the case of `O=C(CCNC(=O)C1CCN(S(=O)(=O)c2ccccc2)CC1)NC1CC1`, the “activity change, negative = growth inhibition” value is 8.25% (inactive). On the same count and under the same terms, as for `C[C@@H]1CN([C@H](C)CO)C(=O)CCCn2nncc2CO[C@@H]1CN(C)C(=O)OCc1ccccc1`, the figure is -6.45% (inactive). On the same count and under the same terms, as for `C=CCOc1ccc(/C=C/C(=O)OC(C)C(=O)Nc2ccc(NC(C)=O)cc2)cc1` (stereo unspecified), the figure is 4.08% (inactive).

Regarding `CCOc1nc(-c2ccc(OC)cc2)ccc1-c1noc(-c2cc(OC)c(OC)c(OC)c2)n1`, the Potency was 5.17 µM (active). In the case of `CC1=C(C(=O)N2CCOCC2)CC(CC(=O)NCc2cccc3ccccc23)C(=O)N1CCC1=CCCCC1` (stereo unspecified), the “activity change, negative = growth inhibition” value is -11.8% (inactive). On the same count and under the same terms, next, `O=C(OCC(=O)N1CCOCC1)c1ccc(N2CCOCC2)c([N+](=O)[O-])c1`: 17.7% (inactive); `NS(=O)(=O)c1ccc(CCNc2nc(C(F)(F)F)nc3ccccc23)cc1`: -27.3% (inactive).

In the case of `COc1ccccc1NC(=O)[C@H](COCc1ccccc1)NC(=O)OC(C)(C)C`, the Potency was 23.1 µM (active).

Turning to `CC1CCN(C(=O)Cn2nnnc2CN2CCOCC2)CC1`, the “activity change, negative = growth inhibition” value is 14.7% (inactive). The same measure, in the same setting: next, `CNC(=O)c1sc(NCc2ccccc2OC)nc1C`: 4.75% (inactive). On the same count and under the same terms, next, `CC(C)C1CC2=C(C(=O)OC(C)(C)O2)C(c2ccc(F)cc2)O1` (stereo unspecified): 4.47% (inactive). Same read-out and setting: as for `O=c1cc(CSc2ncn[nH]2)[nH]c2ccc(F)cc12`, the figure is -18.6% (inactive).

`O=C(O)c1cc(S(=O)(=O)N(Cc2ccccc2)c2ccccc2)ccc1Cl`: the “activity change, negative = growth inhibition” value was 14.8% (inactive). Still for that read-out and setting: next, `Cc1ccc2nc3c(cc(C(=O)NC4CCCCC4)c(=N)n3C(C)C)c(=O)n2c1`: 6.44% (inactive). Still for that read-out and setting: as for `CC(C)(C)C(=O)COC(=O)c1cc(S(=O)(=O)N2CCCCC2)ccc1N1CCOCC1`, the figure is -4.64% (inactive). For `Cc1cc(=O)oc2c(C)c(OCC(=O)NCCc3ccc(S(N)(=O)=O)cc3)ccc12`, the “activity change, negative = growth inhibition” value was -8.7% (inactive). With `CS(=O)(=O)N1CCN(C(=O)CSc2ccccc2)CC1`, the “activity change, negative = growth inhibition” value is 24.3% (inactive). Regarding `Cc1ccc(/C=C/C(=O)OCC(=O)NCc2ccc(Cl)cc2)o1`, the “activity change, negative = growth inhibition” value was 1.25% (inactive). In the case of `CCCC/S(C)=N/S(=O)(=O)c1ccc(C)cc1` (stereo unspecified), the “activity change, negative = growth inhibition” value was 20% (inactive). The same measure, in the same setting: next, `CCCCC(O)C1=C[N+](=O)CC=C1` (stereo unspecified): 2.01% (inactive); `CCC(C)N(C(=O)COC(=O)C1C(C(=O)OC)=C(C)NC(C)=C1C(=O)OC)C1CCS(=O)(=O)C1` (stereo unspecified): 0.101% (inactive); `CC(=O)Nc1c(C)nn(-c2ccccc2)c1N1CCC(C(=O)Nc2cc(Cl)ccc2C)CC1`: -4.16% (inactive). Same read-out and setting: next, `COc1cc(OC)c2c(c1)OC(=O)CC2c1cc(OC)c(OC)c(OC)c1` (stereo unspecified): -9.46% (inactive). On to `O=C(Nc1ccc(Cl)cc1)c1cc2nc(C3CC3)cc(C(F)(F)F)n2n1`, for which the “activity change, negative = growth inhibition” value was -14.9% (inactive).

In the case of `CCCCC[C@@H]1C=C(C(=O)OCC)[C@H](c2ccccc2)N1S(=O)(=O)c1ccc(C)cc1`, the Potency was 14.6 µM (active). Turning to `Cc1ccc(-n2c(SCC(=O)N/N=C/C=C/c3ccccc3[N+](=O)[O-])nc3ccccc3c2=O)cc1`, the “activity change, negative = growth inhibition” value is -19.7% (inactive). In the case of `COc1ccccc1CNC(=O)Cn1nc(C)c2nn(-c3ccc(Cl)cc3)c(C)c2c1=O`, the Potency is 20.6 µM (active).

As for `COCCCNC(=O)CNC(=O)c1nn(-c2ccc(OC)cc2)c(=O)c2ccccc12`, the “activity change, negative = growth inhibition” value was 17.6% (inactive). The same measure, in the same setting: as for `CCCCN(C)C(=O)c1ccc2c(c1)N(CC)C(=O)c1ccccc1S2(=O)=O`, the figure is -26.8% (inactive). Turning to `COc1cc(OC)cc(C(=O)NCCSCc2ccc(Cl)cc2)c1`, the “activity change, negative = growth inhibition” value was -3.77% (inactive). As to `O=C(NC1CCCCC1)c1ccc(CNc2c(N3CCOCC3)c(=O)c2=O)cc1`, the “activity change, negative = growth inhibition” value is 2.06% (inactive).

With `Cc1cccc(-n2ncc(C(=O)N3CCN(c4ccc(Cl)cc4)CC3)c2C2CCN(C(=O)OC(C)(C)C)CC2)c1`, the Potency was 14.6 µM (active).

Regarding `CCCCN(C(=O)c1ccc2ccccc2c1)c1c(N)n(CCCC)c(=O)[nH]c1=O`, the “activity change, negative = growth inhibition” value was -20.9% (inactive). As for `O=C(COc1ccc(/C=N/NS(=O)(=O)c2ccccc2)cc1)NCCc1ccccc1`, the “activity change, negative = growth inhibition” value was -22.2% (inactive). In the case of `O=C(CN1CCCCC1)NC(=O)Nc1ccccc1F`, the “activity change, negative = growth inhibition” value is -11.1% (inactive). The same measure, in the same setting: next, `Cc1ccc(C)c2[nH]c(=O)c(CCNC(=O)CC(C)C)cc12`: 10.6% (inactive); `Cc1cc(NC(=O)COc2ccccc2C#N)no1`: -26.9% (inactive); `O=C(COc1ccc(S(=O)(=O)NCc2ccccc2)cc1)N1CCOCC1`: 0.118% (inactive). With `CCOc1cc(/C=N/NC(=O)c2c(C)nc3ccc(Cl)cn23)ccc1O`, the Potency was 13 µM (active). Consider `O=C(CCc1ccccc1F)N1CCN(c2ccccc2)CC1`, for which the “activity change, negative = growth inhibition” value was -12.7% (inactive). On the same count and under the same terms, as for `COc1ccc(N(C(=O)CNC(=O)c2ccco2)C(C(=O)NCC2CCCO2)c2ccccc2)cc1Cl` (stereo unspecified), the figure is 11.1% (inactive).
